Our source for the inhibition values is PubChem BioAssay AID1259374 (The Scripps Research Institute Molecular Screening Center, 2018).

In all, about 650,000 compounds went through this assay and about 5,900 (0.91%) were called active. The full list was thinned out, with actives kept by preference. A number with no mark means an inactive call. Rule as the data show it: active = inhibition above about 50%; inactive = the rest.

The target in the assay is Microphthalmia-associated transcription factor (Homo sapiens) (UniProt O75030). Kind of assay: MITF inhibitors, primary screen, biochemical, AlphaScreen, human (AID 1259374).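 Also: 0% = vehicle wells with protein.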 To be noted: AlphaScreen MITF homodimerization, bead proximity signal; at 2.6 µM; hits give high values.
Chain of Microphthalmia-associated transcription factor (Homo sapiens) (O75030 whole entry, looked up): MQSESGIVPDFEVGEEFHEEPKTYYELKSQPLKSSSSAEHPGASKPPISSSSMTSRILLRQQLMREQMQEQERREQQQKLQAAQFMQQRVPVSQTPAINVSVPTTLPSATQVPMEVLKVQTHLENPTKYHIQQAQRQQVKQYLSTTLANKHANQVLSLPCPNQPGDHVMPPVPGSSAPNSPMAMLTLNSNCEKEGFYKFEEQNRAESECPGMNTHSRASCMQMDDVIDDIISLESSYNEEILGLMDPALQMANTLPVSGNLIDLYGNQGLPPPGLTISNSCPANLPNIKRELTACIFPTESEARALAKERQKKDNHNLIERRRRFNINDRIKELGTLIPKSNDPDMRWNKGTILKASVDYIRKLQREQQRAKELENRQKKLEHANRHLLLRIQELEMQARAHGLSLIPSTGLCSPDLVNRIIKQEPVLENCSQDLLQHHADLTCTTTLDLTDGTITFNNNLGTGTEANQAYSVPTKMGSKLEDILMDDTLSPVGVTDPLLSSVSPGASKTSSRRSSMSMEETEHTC
As to `O=C(Nc1ccc2c(c1)OCO2)C(c1ccccc1)N(Cc1ccccc1)Cc1ccccc1` (centres undefined), the inhibition was 75.7% (active). Take `COc1cc(-c2cn[nH]c2)ccc1C(=O)NCC(C)c1cccs1` (centres undefined): the inhibition is 0.52%. Take `CC1CCCCC1NC(=O)CSc1nnc(-c2ccncc2)n1CCCN(C)C` (centres undefined): the inhibition was 85.7% (active).

For the molecule `CCC(C)C(=O)NCc1nnc2n1CCN(Cc1cccnc1)CC2` (centres undefined), the inhibition was 0.14%. As for `O=C(Oc1cccc(OC(=O)c2ccccc2)c1)c1ccccc1`, the inhibition was -0.91%. Next, `O=C(Cn1c(=O)n(Cc2ccc3c(c2)OCO3)c(=O)c2ncccc21)N1CCc2ccccc21`: 3.95%; `CCOc1ccccc1N1C(=O)c2nccnc2C1=O`: 1.76%.

With `O=C1N[C@H](Cc2ccc(O)cc2)C(=O)N2CCN(C(=O)c3ccccc3Cl)C[C@H]12`, the inhibition was -6.27%. For `Cc1ccc(Cl)c2sc(=NC(=O)CN3C(=O)c4ccccc4C3=O)n(C)c12`, the inhibition was 14.4%. On to `CCOc1ccccc1Nc1nnc(Cc2ccc(OC)cc2)c(=O)[nH]1`, for which the inhibition was 24.2%. Next, `COc1cc(C(=O)Nc2cnc(NC(=O)c3ccccc3)cc2C)cc(OC)c1OC`: 12.9%; `OCC1CCN(C2CCCN(Cc3cccc(-c4ccco4)c3)C2)CC1` (centres undefined): 3.07%. With `COc1ccccc1-n1cnnc1SCC(=O)Nc1sc2c(c1C#N)CCCC2`, the inhibition was -6.73%. In the case of `Cc1cc(NC(=O)c2ccco2)ncc1NC(=O)c1cnccn1`, the inhibition was 6.96%. With `O=C1C2C3CC(C(Br)C3Br)C2C(=O)N1C1CCCCC1` (centres undefined), the inhibition was -2.53%. On to `CC(=O)c1ccc(NC(=O)C(C)NCc2ccc(C)cc2)cc1` (centres undefined), for which the inhibition is 76% (active).

For the molecule `COc1ccc(Cc2nnc(N/N=C/c3ccccc3O)[nH]c2=O)cc1OC`, the inhibition is 112% (active). Take `CSc1nnc(SCc2nc3sc(C(=O)O)c(C)c3c(=O)[nH]2)s1`: the inhibition is 55.8% (active).

As to `CC1=CCC(C(=O)O)(C(=O)N/N=C/C2=C(O)CC(C)(C)CC2=O)CC1c1ccccc1` (centres undefined), the inhibition was 45.2%. As for `O=C(NCc1nnc2n1CCN(C1CCSCC1)CC2)c1c(F)cccc1F`, the inhibition is 17.7%. As to `CC(C)C(=O)Nc1ccc(CN2CCOCC2)cc1`, the inhibition was 1.55%. `Cc1ccc(C)c(-n2c(SCCN3CCOCC3)nnc2-c2cccnc2)c1`: the inhibition is -3.61%. Next, `CC/C(C)=N\NC(=O)CCC(=O)Nc1ccccc1`: 7.54%; `OCCC1CN(Cc2cccc(F)c2)CCN1C1CCCC1` (centres undefined): 14.7%. Next, `O=C1OC(c2ccc(F)cc2)=N/C1=C/c1ccc([N+](=O)[O-])cc1`: 5.42%; `COc1cccc(OC)c1C(=O)OCC(=O)/C(C#N)=C(\C)N`: -4.31%; `COc1ccc2c(c1)CC(C(=O)Nc1ccc(-c3cn[nH]c3)cc1O[C@H]1CCOC1)CO2` (some centres undefined): 16.3%. Take `Cc1ccc(C(NC(=O)Cc2ccccc2)c2ccc3cccnc3c2O)cc1` (centres undefined): the inhibition was 3.27%. For `CCOc1cc(/C=C2\NC(=S)NC2=O)cc(Br)c1OC`, the inhibition was 19.5%. For the molecule `O=C1c2ccccc2C(O)N1Cc1ccccc1Cl` (centres undefined), the inhibition is 79.6% (active). Consider `O=[N+]([O-])c1cnc(N2CCN(Cc3ccccc3)CC2)c([N+](=O)[O-])c1`, for which the inhibition was -6.34%. Consider `Cc1ccc(NC(=O)Cn2c(=O)[nH]n(-c3ccccc3)c2=O)cc1C`, for which the inhibition was -10.5%. With `CSc1ncc(/C=C2/C(=O)NC(=O)N(c3ccccc3)C2=O)cn1`, the inhibition was 0.31%. As to `Clc1ccc(CN2CCN(CC3CC=CCC3)CC2)cc1` (centres undefined), the inhibition was 78.5% (active).

In the case of `CCC(C(=O)N1CCN(C(=O)C(CC)c2ccccc2)CC1)c1ccccc1` (centres undefined), the inhibition is 6.26%. Turning to `COc1cc(Br)c(/C=C2/NC(=O)N(c3cccc(Cl)c3)C2=O)cc1OC`, the inhibition is -4.06%. Next, `COc1cccc(CN2CCC(C(=O)NCCc3ccccc3)CC2)c1`: 54.9% (active).

With `CCc1nc2sc(C(c3ccc(F)cc3)N3CCCC3)c(O)n2n1` (centres undefined), the inhibition is -1.32%.

As to `Cc1cc(C)n2c(SCc3nc4sc(C)c(C)c4c(=O)[nH]3)nnc2n1`, the inhibition was 7.98%. As to `COC(=O)c1ccccc1NC(=O)c1cc2c(=O)oc3ccccc3c2s1`, the inhibition is -9.64%. Regarding `COc1ccc(-c2noc(=O)n2CC(=O)N(c2ccccc2)c2ccccc2)cc1`, the inhibition was 2.22%. With `Cc1ccc(C(C)C)c(OCCN2CCNCC2)c1`, the inhibition was 74.9% (active). Consider `CCc1ccc(NS(=O)(=O)c2ccc3c(c2)CCN3C(=O)C2CC2)cc1`, for which the inhibition is 2.16%. Take `CC1(C(=O)O)NC(c2cc(Cl)cc(Cl)c2O)C2C(=O)N(c3ccccc3)C(=O)C21` (centres undefined): the inhibition is -2.7%. As to `COc1ccc(NC(=O)c2cc(S(=O)(=O)NCCc3ccccc3)ccc2F)cc1`, the inhibition is 9.24%. Consider `COc1cccc(-c2nc3cnccn3c2NC(C)(C)C)c1OC`, for which the inhibition is -9.88%. Turning to `CCOc1cc2c(cc1/C=C1/NC(=O)N(CC(=O)Nc3ccccc3C)C1=O)OCO2`, the inhibition was 12.6%.

`CCCCOc1ccccc1OCCCN1CCN(C)CC1`: the inhibition was -4.11%. Next, `CCCCNc1ncnc2c1[nH]c1ccc(F)cc12`: 18%. Next, `Cc1c(C(=O)Nc2ccc(F)cc2)sc2ncnc(N3CCc4ccccc4C3)c12`: -2.5%; `COc1cc(Nc2nc(-c3ccc(OC)c(OC)c3)nc3ccccc23)cc(OC)c1`: -23%. `Cc1cccc(CSc2n[nH]c(=O)[nH]c2=O)c1`: the inhibition was 58.5% (active). Next, `COc1cc(CN2CCN(C(=O)c3cc(OC)c(OC)c(OC)c3)CC2)cc(OC)c1O`: -11%; `c1ccc(-c2ccccc2OCCNCCN2CCOCC2)cc1`: 58.3% (active). Next, `N#Cc1c(-n2ncnc2-c2ccccc2)sc2c1CCCC2`: -14.9%; `CCCCOc1ccc(OC(=O)c2ccc(-c3ccc(CC)cn3)cc2)cc1`: -0.56%. As to `COc1cccc(CN2CCN(CCOCCO)CC2)c1OC`, the inhibition is -6.67%. Next, `C1=CC2CC1CC2CN1CCN(Cc2c[nH]c3ccccc23)CC1` (centres undefined): 64.4% (active); `COc1ccc(-c2nc(C(=O)NC3CCN(Cc4ccccc4)CC3)cs2)cc1`: 9.55%. On to `O=C(O)C1Nc2ccc(Cl)cc2C2C=CCC12` (centres undefined), for which the inhibition is 77% (active). `COc1ccc(-c2nnn(CC(=O)NCc3ccc(C)cc3)n2)cc1OC`: the inhibition was 16.6%. In the case of `O=S(=O)(c1ccc(F)cc1)N1CCN(CCCc2ccccc2)CC1`, the inhibition was 43.8%. Turning to `CC(=O)Nc1cc(C(=O)NCCN2CCOCC2)cc(-n2ncc3cc(Nc4c(Cl)cccc4Cl)ccc32)c1`, the inhibition was -3%. As to `COc1ccc(/C(O)=C/c2nc3cc(C)ccc3oc2=O)cc1OC`, the inhibition is 3.89%. Take `COc1ccc(C(=O)CCNC(Cc2cnc[nH]2)C(=O)O)cc1` (centres undefined): the inhibition is 34.2%.

Consider `CC(C)[C@@H](CO)Nc1ccc2ncc(-c3ccccc3F)n2n1`, for which the inhibition is -14.3%. In the case of `COc1ccc(NC(=O)CN2CCN(C)CC2)c(OC)c1`, the inhibition is 105% (active). Regarding `Cc1ccc(C(=O)NNC(=O)C2Cc3ccccc3CN2C(=O)c2ccco2)cc1` (centres undefined), the inhibition is 3.81%. Regarding `CC(C)CO/N=C1\C[C@@H](O)[C@@H](O)[C@@H]2[C@@H]3C(=O)N(C[C@@H]4CCCO4)C(=O)[C@@H]3CC[C@@H]12`, the inhibition was -23%.

For the molecule `COc1ccc(N(C(=O)Cc2nc(N)n[nH]2)C2(C(=O)Nc3ccccc3)CCCCC2)cc1`, the inhibition was -1.47%.

In the case of `COc1ccc(-c2ncc(C)c(NC3CCN(Cc4ccccc4)CC3)n2)cc1`, the inhibition was 9.68%.

Consider `COc1cc(CN2CCC(N3CCC(C(=O)NCC4CCCO4)CC3)CC2)cc(OC)c1` (centres undefined), for which the inhibition was 6.5%. Next, `COc1ccc(/C=N/N2CCN(C)CC2)cc1OCc1ccccc1`: 21.7%. For the molecule `COc1cc(OC)c(OC)cc1CN1CCN(C(=O)c2cccs2)CC1`, the inhibition was 35.6%. Next, `Cc1ccc(OCCN2CCNCC2)cc1C`: 9.7%; `CN1CCC(N2CCN(c3ccccc3Cl)CC2)CC1`: 55.2% (active); `COc1ccc(C(=O)Oc2ccc3c(C(F)(F)F)cc(=O)oc3c2C)cc1OC`: 6.47%. Regarding `O=C(Cn1nnc2ccccc21)N/N=C/c1c(O)ccc2ccccc12`, the inhibition is 14.9%. Turning to `COc1ccc(CN2CCC(C(N)=O)CC2)cc1OC`, the inhibition is 1.23%. For the molecule `O=c1oc(-c2cccc3ncccc23)nn1Cc1cccnc1`, the inhibition was -6.6%. Consider `COc1ccc(OC)c(CN2CCN(Cc3ccccc3OC)CC2)c1`, for which the inhibition was 65.1% (active). Next, `CN1CCN(CCOCCOc2ccc3c(c2)CCC3)CC1`: 11.3%; `COC(=O)c1ccccc1NC1=C/C(=N/S(=O)(=O)c2ccccc2)c2ccccc2C1=O`: 23.4%; `Cc1ccc2nc(CN3CCN(C=O)CC3)nc(N3CCSCC3)c2c1`: -5.97%.

As for `COc1cc(OC)c(OC)cc1CN1CCN(c2ccccc2F)CC1`, the inhibition was 24.1%. For `CCN1CCN(CCOCCOc2ccc([N+](=O)[O-])cc2)CC1`, the inhibition is 72% (active). `CC(C)C[C@@H]1NC(=O)[C@@H]2C[C@H](NC(=O)Nc3c(Cl)cccc3Cl)CN2C1=O`: the inhibition was 2.93%. Next, `CCN(CC(=O)NCc1ccc(Cl)cc1)Cn1nnc2ccccc21`: 85.1% (active); `COc1cc([N+](=O)[O-])cc([N+](=O)[O-])c1NC(=O)N1CCOCC1`: 11.6%. Regarding `C/C(N)=C(/C#N)C(=O)CSc1cccc[n+]1[O-]`, the inhibition was -1.32%. For the molecule `Cc1ccc(CN2CCN(Cc3ccncc3)CC2)cc1`, the inhibition is 77.5% (active).

In the case of `O=C(NCCc1ccc(F)cc1)c1ccc(Br)o1`, the inhibition was -9.44%. In the case of `CN(C)/N=C/C=C1\CCC/C(=C\c2ccc([N+](=O)[O-])cc2)C1=O`, the inhibition was -2.41%. With `Cc1ccccc1NC(=O)NCCOc1cc(N2CCCC2)ncn1`, the inhibition is 63.9% (active).
